The values below come from PubChem BioAssay.

Several values for one entry are separate records, joined by “and”; a condition that tells them apart may be missing. Identical values can stand only once. Activity calls are given as the source filed them. Unless noted, no rule for the calls is given here.

Assay [1] is described as follows: anti-His antibody binders, primary screen, artefact control for SMM control protein annotation, biochemical, small-molecule microarray, 635 nm fluorescence (AID 1128).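 Also: score merges feature fluorescence with signal-to-noise for each printed compound spot.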 The note with it: anti-His Alexa647 antibody binding, higher = more signal.
Assay [2] deals with Human papillomavirus type 1a E7 protein (residues 1-88). Briefly: HPV1a E7 small-molecule binders, primary screen, biochemical, small-molecule microarray, residues 1-88, 635 nm (AID 1129). The note with it: small-molecule microarray binding, fluorescence 635 nm; higher = more signal.
For assay [3], the target named is Focal adhesion kinase 1 (Homo sapiens) (UniProt Q05397). Nature of the assay: small-molecule microarray binders of FAK, primary screen, biochemical, 635/667 nm fluorescence, BSA, DTT (AID 1130).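 Also: composite of spot emission at 667 nm and signal to noise over triplicate slides.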 Particulars: PTK2 binding, 635 nm fluorescence, higher = more signal.
Sequence of Focal adhesion kinase 1 (Homo sapiens) (Q05397 whole entry, looked up): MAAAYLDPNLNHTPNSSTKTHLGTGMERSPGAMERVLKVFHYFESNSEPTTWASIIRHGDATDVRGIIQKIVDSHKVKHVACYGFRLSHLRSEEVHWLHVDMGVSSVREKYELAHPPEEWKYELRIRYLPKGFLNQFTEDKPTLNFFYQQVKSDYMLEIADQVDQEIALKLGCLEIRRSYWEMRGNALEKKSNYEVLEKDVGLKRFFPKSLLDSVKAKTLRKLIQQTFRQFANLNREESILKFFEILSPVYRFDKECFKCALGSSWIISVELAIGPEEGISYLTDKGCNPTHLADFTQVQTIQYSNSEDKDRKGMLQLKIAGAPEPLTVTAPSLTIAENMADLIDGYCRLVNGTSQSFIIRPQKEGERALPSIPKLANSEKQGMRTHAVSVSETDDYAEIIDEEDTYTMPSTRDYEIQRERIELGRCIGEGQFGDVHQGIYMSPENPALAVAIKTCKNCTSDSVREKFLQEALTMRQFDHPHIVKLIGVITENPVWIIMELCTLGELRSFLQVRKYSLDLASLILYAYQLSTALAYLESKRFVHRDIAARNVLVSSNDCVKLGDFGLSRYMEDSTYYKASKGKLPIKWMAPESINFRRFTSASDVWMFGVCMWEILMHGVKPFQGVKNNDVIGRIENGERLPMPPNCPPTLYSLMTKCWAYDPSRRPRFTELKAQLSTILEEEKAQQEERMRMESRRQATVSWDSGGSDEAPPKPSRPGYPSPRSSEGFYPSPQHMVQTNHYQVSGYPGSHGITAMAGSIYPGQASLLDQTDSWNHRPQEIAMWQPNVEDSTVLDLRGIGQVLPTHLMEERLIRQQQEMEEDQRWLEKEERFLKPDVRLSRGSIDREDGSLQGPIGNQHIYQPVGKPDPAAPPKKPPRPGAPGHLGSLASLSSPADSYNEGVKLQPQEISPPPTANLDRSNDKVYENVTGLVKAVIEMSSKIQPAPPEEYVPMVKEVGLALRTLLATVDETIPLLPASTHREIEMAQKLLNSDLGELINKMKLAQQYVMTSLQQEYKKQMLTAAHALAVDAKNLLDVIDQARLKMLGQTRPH
Assay [4] relates to Fibrinogen (Alexa647-labelled). Nature of the assay: fibrinogen binders on compound microarrays, profiling panel, artefact control for SMM control-protein annotation, biochemical, small-molecule microarray, 635/667 nm fluorescence (AID 1131).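 Also: z-score merges 667 nm fluorescence with per-spot signal-to-noise over triplicate slides.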 Particulars: fibrinogen-A647 binding fluorescence, higher = more signal.
In assay [5] the target is Follistatin (Homo sapiens) (UniProt P19883). Nature of the assay: follistatin binders on small-molecule microarrays, primary screen, biochemical, small-molecule microarray, 635/667 nm fluorescence (AID 1132). Particulars: FST binding, 635 nm fluorescence, higher = more signal.
Sequence of Follistatin (Homo sapiens) (P19883 whole entry, looked up): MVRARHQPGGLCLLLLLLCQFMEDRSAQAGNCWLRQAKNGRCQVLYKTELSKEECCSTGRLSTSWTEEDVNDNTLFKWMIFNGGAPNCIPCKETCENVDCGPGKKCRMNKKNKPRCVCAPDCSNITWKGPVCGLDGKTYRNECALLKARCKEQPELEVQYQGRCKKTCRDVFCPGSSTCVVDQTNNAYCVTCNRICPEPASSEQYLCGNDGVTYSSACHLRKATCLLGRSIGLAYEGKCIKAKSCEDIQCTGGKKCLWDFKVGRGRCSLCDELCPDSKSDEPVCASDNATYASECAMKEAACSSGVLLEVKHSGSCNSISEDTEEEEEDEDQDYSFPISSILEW
Assay [6] deals with Fibroblast growth factor 2 (Homo sapiens) (UniProt P09038). Nature of the assay: FGF2 binders on small-molecule microarrays, primary screen, biochemical, small-molecule microarray, 635/667 nm fluorescence (AID 1133). Particulars: small-molecule microarray binding, FGF2, fluorescence 635/667; higher = more signal.
Sequence of Fibroblast growth factor 2 (Homo sapiens) (P09038 whole entry, looked up): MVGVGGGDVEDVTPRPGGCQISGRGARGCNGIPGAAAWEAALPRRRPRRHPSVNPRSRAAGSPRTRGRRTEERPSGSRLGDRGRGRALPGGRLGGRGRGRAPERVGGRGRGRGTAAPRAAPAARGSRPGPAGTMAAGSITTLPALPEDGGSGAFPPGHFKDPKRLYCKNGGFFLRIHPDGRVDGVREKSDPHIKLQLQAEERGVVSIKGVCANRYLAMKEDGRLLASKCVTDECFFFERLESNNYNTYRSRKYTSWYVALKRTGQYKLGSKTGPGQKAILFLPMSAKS
Assay [7] is described as follows: mitochondrial membrane potential change in A549 cells, profiling panel, cell-based, JC-1 fluorescence, basal, 24 h, 100 nL (AID 1138).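 Also: A549 lung adenocarcinoma cells under basal conditions with no added stimulus; test concentration not given here.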 The note with it: higher = more signal.
In a further assay the test system is Lefty1. Nature of the assay: Lefty1 binders on small-molecule microarrays, primary screen, biochemical, small-molecule microarray, 635/667 nm fluorescence (AID 1139). The note with it: small-molecule microarray binding, fluorescence 635/667; higher = more signal.
Assay [8] relates to wheat germ agglutinin (Triticum aestivum), Alexa647-labelled. Briefly: wheat germ agglutinin binders on compound microarrays, profiling panel, artefact control for SMM control-protein annotation, biochemical, small-molecule microarray, 635/667 nm fluorescence (AID 1140).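 Also: score merges 667 nm feature emission with signal to noise over triplicate slides.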 Particulars: WGA-A647 binding, 635 nm fluorescence, higher = more signal.
Assay [9] deals with Luciferin 4-monooxygenase (Photinus pyralis) (UniProt P08659). Briefly: firefly luciferase enzyme inhibitors, primary screen, biochemical, luminescence, purified enzyme, 2006 set (AID 1141).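 Also: cell-free assay with purified firefly luciferase at 100 ng per well in PBS; test concentration not given here.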 Particulars: SteadyGlo luminescence, 30 min, higher = more signal, called active from +8 up or from −8 down.
Sequence of Luciferin 4-monooxygenase (Photinus pyralis) (P08659 whole entry, looked up): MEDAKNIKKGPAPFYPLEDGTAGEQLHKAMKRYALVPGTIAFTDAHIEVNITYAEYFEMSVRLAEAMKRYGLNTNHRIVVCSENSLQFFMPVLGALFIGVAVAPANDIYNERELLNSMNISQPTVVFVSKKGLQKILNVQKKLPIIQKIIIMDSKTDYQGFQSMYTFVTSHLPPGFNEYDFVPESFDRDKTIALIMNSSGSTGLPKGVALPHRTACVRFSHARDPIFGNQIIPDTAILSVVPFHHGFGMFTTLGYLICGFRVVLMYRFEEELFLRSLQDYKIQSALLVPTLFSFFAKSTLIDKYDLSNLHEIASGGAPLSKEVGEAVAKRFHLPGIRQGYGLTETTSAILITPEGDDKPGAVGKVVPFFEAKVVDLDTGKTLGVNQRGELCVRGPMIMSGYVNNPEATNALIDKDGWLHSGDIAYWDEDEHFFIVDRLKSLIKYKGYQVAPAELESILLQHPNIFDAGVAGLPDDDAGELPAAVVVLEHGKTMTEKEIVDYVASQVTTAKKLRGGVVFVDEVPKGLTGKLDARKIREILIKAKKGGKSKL
Assay [10] has as its system Wnt5a (protein binding on small-molecule microarray). Briefly: Wnt5a binders on small-molecule microarray, primary screen, biophysical, 635/667 nm fluorescence (AID 1142).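 Also: fluorescence read at 667 nm with signal to noise per printed feature.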 Particulars: 635 nm fluorescence, higher = more signal.
The nature of assay [11]: cell viability in Huh7 cells, primary screen, cytotoxicity control for HCV replication inhibitor project, CellTiter-Glo luminescence, basal, 48 h (AID 1143).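 Also: Huh7 hepatoma cells carrying a hepatitis C replication reporter with no stimulus; test concentration not given here.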 The note with it: Huh7 HCV replicon, higher = more signal, called active from +8 up or from −8 down. (ATP-based viability assays read luminescence as a measure of living cells.)
Assay [12] can be described thus: P. aeruginosa biofilm formation inhibitors, primary screen, PAO1 strain, BacTiter-Glo luminescence, LB-PBS (AID 1144). Particulars: 12 h, higher = more signal.
Assay [13] can be described thus: CREB reporter modulators without forskolin, primary screen, cell-based, PC12, CRE-LacZ reporter, unstimulated (AID 1145). Particulars: no forskolin, luminescence, 4.5 h, higher = more signal, called active from +8 up or from −8 down.
A short description of assay [14]: CREB reporter modulators under forskolin, primary screen, cell-based, PC12, CRE-LacZ reporter, forskolin-stimulated (AID 1146).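 Also: PC12 cells with 6xCRE LacZ reporter stimulated by forskolin 10 µM; beta-galactosidase reporter signal reflecting CREB driven transcription.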 Particulars: luminescence, 4.5 h, higher = more signal, called active from +8 up or from −8 down.
Assay [15] addresses Streptavidin (Streptomyces avidinii) (UniProt P22629). Nature of the assay: streptavidin binders on small-molecule microarray, primary screen, artefact control for SMM compound annotation, biophysical, 635/667 nm fluorescence (AID 1147).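 Also: signal reflects streptavidin binding to arrayed compounds as a control protein.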 Particulars: streptavidin binding, higher = more signal.
The nature of assay [16]: small-molecule binders of probe aInhba, primary screen, biochemical, small-molecule microarray, 635/667 nm fluorescence (AID 1148).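 Also: score merges 667nm spot fluorescence with signal-to-noise for antibody binding to printed compounds.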 Particulars: higher = more signal.
Assay [17] deals with Torsin-1A (Homo sapiens) (UniProt O14656). Briefly: torsin A binders from cell lysate, primary screen, small-molecule microarray, wild-type, 635/667 nm (AID 1149). The note with it: COS7 hTOR1A-WT lysate, 635 nm fluorescence, higher = more signal.
Sequence of Torsin-1A (Homo sapiens) (O14656 whole entry, looked up): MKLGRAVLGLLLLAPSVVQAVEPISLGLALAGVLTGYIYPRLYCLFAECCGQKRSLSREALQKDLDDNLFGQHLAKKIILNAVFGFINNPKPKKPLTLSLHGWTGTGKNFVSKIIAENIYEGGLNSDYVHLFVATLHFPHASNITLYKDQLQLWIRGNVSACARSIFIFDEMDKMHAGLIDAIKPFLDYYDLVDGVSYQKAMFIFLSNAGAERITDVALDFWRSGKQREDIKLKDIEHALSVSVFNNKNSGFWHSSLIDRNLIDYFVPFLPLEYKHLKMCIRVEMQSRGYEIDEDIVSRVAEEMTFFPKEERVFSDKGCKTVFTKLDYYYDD
Assay [18] has the same target. Nature of the assay: small-molecule binders of mutant TOR1A in lysate, primary screen, cell lysate, small-molecule microarray, COS7 lysate, 635/667 nm fluorescence (AID 1150).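 Also: score pools 667 nm emission and signal to noise measuring lysate protein binding.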 The note with it: COS7 hTOR1A mutant lysate, 635 nm fluorescence, higher = more signal.
The test system of assay [19] is Sonic hedgehog protein (Shh). Briefly: small-molecule binders of Shh protein, primary screen, biochemical, small-molecule microarray, 635/667 nm fluorescence (AID 1151).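 Also: Shh protein binding to compounds spotted on small-molecule microarray slides; score combines spot fluorescence intensity with signal-to-noise across triplicate slides.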 Particulars: small-molecule microarray binding, 635 nm fluorescence; higher = more signal.

Sequence of Streptavidin (Streptomyces avidinii) (P22629 whole entry, looked up): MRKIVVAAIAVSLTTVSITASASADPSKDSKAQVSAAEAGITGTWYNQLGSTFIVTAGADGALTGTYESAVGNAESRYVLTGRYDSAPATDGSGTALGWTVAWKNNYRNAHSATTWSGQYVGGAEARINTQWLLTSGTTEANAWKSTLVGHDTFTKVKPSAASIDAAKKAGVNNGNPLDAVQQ

For the compound `C=CCN(Cc1ccccc1)C(=O)C1N(c2ccc(CCO)cc2)C(=O)C2C(C(=O)O)C3C=CC21O3` (stereo not given), the composite z-score in assay [1] is -1.33 and -0.796; in assay [2] it was -1.49 and -1.7; in assay [3], 0.0389 and -0.704; in assay [4] it was -0.944 and -1.58; in assay [5] it was -2 and -2.08; in assay [6], -2.32 and -2.92. Moreover, the composite z-score was -2.53 and -1.55 in the assay with Lefty1; -0.0866 and 1.16 in assay [8]; -0.588 and -0.549 in assay [10]; -1.49 and -1.35 in [15]; -0.273 and -0.206 in assay [16]; -2.02 and -4.14 with Torsin-1A (Homo sapiens) [17]. Further, the composite z-score with Torsin-1A (Homo sapiens) [18] was -3.2 and -2.45; in [19] it was -1.7 and -1.87. Moreover, the z-score is -0.571 and -0.775 in assay [7]; -0.927 (inactive) and -0.283 (inactive) in assay [9]; 0.012 (inactive) and -0.668 (inactive) in [11]; -0.231 (inactive) and -1.01 (inactive) in assay [12]; 0.195 (inactive) and -0.899 (inactive) in assay [13]; 0.892 (inactive) and -0.29 (inactive) in [14].

As for `C=CC[C@@H](O)c1ccc(O)c2ccccc12`, the composite z-score in [1] was 1.02 and 1.68; in assay [2] it was 0.647 and 1.11; in assay [3], -0.618 and 0.11; in assay [4] it was 0.353 and 0.0525; in [5], 1.38 and 1.39; in [6], 1.48 and 1.7. The composite z-score in the assay with Lefty1 is 1.4 and 1.06; in assay [8], 0.175 and 0.379; in [10], 0.173 and 0.435; in assay [15], 0.49 and 0.679; in assay [16], -0.0553 and -0.141; with Torsin-1A (Homo sapiens) [17] it was 0.261 and 0.0205. The composite z-score in the assay with Torsin-1A (Homo sapiens) [18] was 0.426 and 0.369; in [19], 1.96 and 1.82. Also, the z-score was 0.388 and -0.59 in assay [7]; -2.65 (inactive) and -2.18 (inactive) in assay [9]; 0.794 (inactive) and -0.721 (inactive) in [11]; -0.498 (inactive) and -1.33 (inactive) in assay [12]; 3.25 (inactive) and 2.1 (inactive) in [13]; 2.5 (inactive) and 5.93 (inactive) in assay [14].

As to `C=CCN(CCCCC)C(=O)C(c1cccs1)N(C(=O)/C=C\C(=O)O)c1ccc(CCO)cc1` (stereo not given), the composite z-score is -0.206 and -1.12 in assay [1]; -0.502 and -0.625 in [2]; -0.279 and -0.0021 in [3]; -1.39 and -1.21 in [4]; -1.43 and -0.996 in assay [5]; -1.54 and -1.4 in assay [6]. Besides, the composite z-score is -1.07 and -1.27 in the assay on Lefty1; -0.573 and -0.325 in [8]; -0.909 and -0.947 in [10]; -1.72 and -1.16 in assay [15]; -0.331 and -0.0021 in [16]; -2.38 and -1.69 with Torsin-1A (Homo sapiens) [17]. The composite z-score in the assay with Torsin-1A (Homo sapiens) [18] was -1.96 and -1.51; in [19], -0.975 and -0.587. Also, the z-score was 0.868 and 0.897 in [7]; -1.24 (inactive) and -0.887 (inactive) in assay [9]; 0.162 (inactive) and 0.193 (inactive) in assay [11]; 0.0224 (inactive) and -0.188 (inactive) in [12]; 0.459 (inactive) and 0.597 (inactive) in assay [13]; -0.343 (inactive) and -0.244 (inactive) in assay [14].
